From PubChem
Compounds with a hit are over-represented: about 1.3% of the library has one in this group of screens.
UGM FP inh = Mtb UDP-galactopyranose mutase inhibition. AID 504406. P9WIQ1. actives 0.06% (n = 320,000). inhibition, % at 10 µM. purified UGM, fluorescence polarization probe displacement; in the data active = inhibition above about 10%, passing the limit was not always enough
RecA splice inh = Mtb RecA intein splicing inhibition; P9WHJ3; cell-free RecA intein splicing, fluorescence; inhibition, % (no concentration beside the values); actives 0.75% (n = 290,000); AID 2221; in the data active = inhibition above about 30%
Target sequence (P9WHJ3 whole entry, looked up, canonical isoform): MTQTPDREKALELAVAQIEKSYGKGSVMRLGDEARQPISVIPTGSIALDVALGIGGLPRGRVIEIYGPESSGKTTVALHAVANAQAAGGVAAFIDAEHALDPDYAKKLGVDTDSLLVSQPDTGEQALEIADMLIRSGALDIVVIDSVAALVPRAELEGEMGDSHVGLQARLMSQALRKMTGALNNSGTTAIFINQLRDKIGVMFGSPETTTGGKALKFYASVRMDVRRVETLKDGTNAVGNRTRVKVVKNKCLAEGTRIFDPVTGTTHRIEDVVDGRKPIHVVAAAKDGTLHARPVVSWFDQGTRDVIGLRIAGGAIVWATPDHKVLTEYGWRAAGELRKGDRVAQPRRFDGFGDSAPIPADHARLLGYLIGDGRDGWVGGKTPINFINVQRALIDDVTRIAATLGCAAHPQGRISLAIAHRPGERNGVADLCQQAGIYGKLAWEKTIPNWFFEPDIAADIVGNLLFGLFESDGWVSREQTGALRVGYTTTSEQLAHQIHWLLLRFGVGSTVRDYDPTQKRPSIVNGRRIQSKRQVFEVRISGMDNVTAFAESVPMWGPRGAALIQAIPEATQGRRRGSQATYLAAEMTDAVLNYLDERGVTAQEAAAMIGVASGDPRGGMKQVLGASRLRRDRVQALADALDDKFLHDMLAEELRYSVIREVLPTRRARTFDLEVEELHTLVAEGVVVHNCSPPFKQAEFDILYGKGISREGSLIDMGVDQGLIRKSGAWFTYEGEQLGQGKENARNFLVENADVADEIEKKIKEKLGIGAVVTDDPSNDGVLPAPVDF
FadD28 binding = inhibitors of Mycobacterium tuberculosis FadD28 bisubstrate binding; inhibition, % at 12.5 µM; actives 0.22% (n = 360,000); FadD28 bisubstrate probe binding, fluorescence polarization; in the data active = inhibition above about 8.5%, passing the limit was not always enough
PrP UTR inh = suppresses PrP 5' UTR mRNA reporter expression; AID 488862; actives 0.35% (n = 340,000); inhibition, % (test concentration not listed); cell-based PrP 5' UTR mRNA reporter, plate reader; in the data active = inhibition above about 52%
BJeLR viability = BJeLR cell viability loss. BJeLR (HRASV12) viability, CellTiter-Glo ATP luminescence, 48 h. inhibition, % (concentration not given with the values). actives 0.17% (n = 300,000). AID 1554; in the data active = inhibition above about 50%
Rv3671c protease = Rv3671c (M. tuberculosis) protease inhibition; inhibition, % at 5.96 µM; actives 0.048% (n = 320,000);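 also: extracellular domain of Rv3671c used as enzyme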
Rv3671c cf = confirmation of M. tuberculosis Rv3671c protease inhibitors. shares compounds with Rv3671c protease. inhibition, % at 5.96 µM. actives 40% (n = 140). AID 2761
PrP 5UTR single = prion 5' UTR mRNA inhibition, cherry-pick retest; actives 48% (n = 1,100); inhibition, % at 2.5 µM; cell-based prion protein 5' UTR reporter, plate reader; shares compounds with PrP UTR inh; in the data active = inhibition above about 54%
DNA intercalat = counter-screen: DNA intercalators; shares compounds with UGM FP inh; acridine orange-DNA binding, fluorescence polarization; AC50, µM; actives 60% (n = 35);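 active = fitted AC50 no greater than ten times the top concentration tested, cut at about 17 µM in these data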
A number is an active result; . = inactive; ? = inconclusive; / = not tested or not shown. Rule as the data show it, unless noted: active = inhibition above about 38%; inactive = the rest.

SMILES	UGM FP inh	RecA splice inh	FadD28 binding	PrP UTR inh	BJeLR viability	Rv3671c protease	Rv3671c cf	others
CCN(CC)C(=S)SCC(=O)NC12CC3CC(CC(C3)C1)C2	.	.	.	.	.	151	.
COc1ccc(OC)c(-c2c3cc(O)c(=O)cc-3oc3cc(O)c(O)cc23)c1	.	/	101.9	.	/	62.7	76.3
CC(=O)OCCN1C(=O)c2cccc3cc([N+](=O)[O-])cc(c23)C1=O	.	.	/	/	.	.	/
CCN(CC)C(=O)C1c2ccccc2Oc2ccccc21	47	.	.	.	.	74	.
O=C(N/N=C/c1c(O)ccc2ccccc12)Nc1ccccc1	.	.	/	/	.	40.3	56.3
CCCCC(=O)N(C)c1c(CC)nc2c(OCc3ccccc3C)cccn12	/	/	.	/	/	/	/
CCc1cccc(NC(=O)COC(=O)c2c(C)nn(-c3ccccc3)c2C)c1	/	/	.	/	/	/	/
Cc1ccc(-c2ccccc2NC(=O)CS(=O)CC(=O)Nc2ccc(C)c(Cl)c2)o1 (configuration not stated)	.	.	.	.	.	78	.
Cc1ccccc1S(=O)(=O)NC(=O)C1(C)CCN1C(=O)CC1CCCCC1 (configuration not stated)	/	/	.	/	/	/	/
COc1cc(C)ccc1S(=O)(=O)NC(=O)Cn1nnc(COc2ccc3c(c2)CCCC3)c1C	/	/	.	/	/	/	/
CCc1ccc(C(C#N)=CC=Cc2ccccc2)cc1	/	/	.	/	/	/	/
N#CC(C#N)=C1C=C2C=C(N3CCCCC3)CCC2CC1 (configuration not stated)	.	/	/	/	/	51	.
O=C1NC(=S)SC1=Cc1ccccc1Cl	/	/	.	.	/	/	/
Cn1c(=O)cc2c3c(c(N4CCCCC4)ccc31)C(=O)c1ccccc1-2	.	.	32	/	.	52	.
COCc1c(C(=O)Nc2nnc(C3CC3)s2)oc2ccccc12	/	/	.	/	/	/	/
O=C(O)c1cccc2c1NC(C(=O)O)C1CC(Sc3ccccc3[N+](=O)[O-])C(Cl)C21 (configuration not stated)	.	/	55	.	/	50	.
COC(=O)Cc1[nH]nc2c1C(c1cc(OC)c(OC)c(OC)c1)C(C#N)=C(N)O2 (configuration not stated)	.	.	.	.	.	40	.
COc1cc(OC)c(C(=O)C=Cc2ccc(OC)c(OC)c2)c(OC)c1	/	/	.	.	/	/	/
CCCCCCN1CCN(C2CN(C3CCCCC3)S(=O)(=O)C2)CC1 (configuration not stated)	/	/	.	/	/	/	/
CCC(C)C1C(C#N)=C(N)Oc2n[nH]c(-c3ccccc3)c21 (configuration not stated)	.	.	.	.	.	.	/
O=C(CNC(=O)c1cccc(-n2cccc2)c1)Nc1ccccc1Br	/	/	.	/	/	/	/
CCC1(O)C(=O)OCc2c1cc1n(c2=O)Cc2cc3cc(O)ccc3nc2-1 (configuration not stated)	/	/	.	.	/	/	/
O=C(Nc1ccc(Cl)cc1)c1nc[nH]c1C(=O)NCCCNC(=O)c1[nH]cnc1C(=O)Nc1ccc(Cl)cc1	.	/	/	/	/	.	/
Cc1ccc2nc(-c3ccccc3C)oc(=O)c2c1	.	.	.	.	.	62	75
Cc1ccc(CNC(=O)c2ccc(S(=O)(=O)Nc3c(C)n(C)n(-c4ccccc4)c3=O)cc2)cc1	.	.	.	.	.	.	/
SMILES	UGM FP inh	RecA splice inh	FadD28 binding	PrP UTR inh	BJeLR viability	Rv3671c protease	Rv3671c cf	others
CCOC(=O)C1CCCN(C(=O)C2c3ccccc3Oc3ccccc32)C1 (configuration not stated)	23	.	10	.	.	60	.
CCNc1c2c3c(cccc3n(C)c1=O)C(=O)c1ccccc1-2	22	.	/	/	.	60	53
COc1cc(/C=C/CN2CCN(Cc3ccc(C)o3)C(CCO)C2)ccc1O (configuration not stated)	.	.	.	55	.	.	/	PrP 5UTR single=?
CC(C)NC(=O)c1onc(CSc2nc3ccccc3[nH]2)c1C(=O)NC(C)C	.	.	.	.	.	.	/
CCCCCCCCCCCCCCCC[n+]1ccc(/C=N/O)cc1	.	/	.	.	/	58.8	72.0	DNA intercalat=.
CCNc1ccc2noc3c2c1C(=O)c1ccccc1-3	11.8	.	52.0	.	.	129.8	126.0
Cn1c(=O)c(NCCO)c2c3c(cccc31)C(=O)c1ccccc1-2	98	.	.	.	.	122	132
COc1ccc(CN2CCC2(C)C(=O)NCc2ccc3c(c2)OCO3)c2ccccc12 (configuration not stated)	/	/	.	/	/	/	/
